Records with an inconclusive call do not appear. A call without a number means that no potency is given here. Activity calls are given as the source filed them. Calls come from the whole dose curve; as a rule, active = well fitted curve in the direction sought with a large enough effect; inconclusive = small, poorly fitted or top-dose-only effect, or another doubt; inactive = no such curve, though single readings can be large; an effect the other way counts as inactive or inconclusive.

The values below come from PubChem BioAssay (NCATS).

The nature of the first test: qHTS of pediatric cancer cell lines to identify multiple opportunities for drug repurposing: Primary screen for NB-EBc1 cells (AID 1347095). Note: potency is the fitted concentration of half-maximal effect. Particulars: NB-EBc1 neuroblastoma viability, CellTiter-Glo luminescence, 48 h; series mostly up to 46 µM. In a few lines: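 CRCs from 8- or 11-point titrations (lowest final 0.59 nM NPC, 0.78 nM MIPE). Cell viability: CellTiter-Glo after 48 h incubation, 15 min room-temperature development, luminescence imaging.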
On to `CC(=O)O[C@]1(C(C)=O)CC[C@H]2[C@@H]3C=C(C)C4=CC(=O)CC[C@]4(C)[C@@H]3CC[C@@]21C`, for which the Potency was 2.35 µM (active).

On to `Cn1cc(-c2cnn3c(N)c(Br)c([C@H]4CCCNC4)nc23)cn1`, for which the Potency was 0.264 µM (active).

As to `N#Cc1c(C2CCNCC2)cc(-c2c(O)cccc2OCC2CC2)nc1N`, the Potency is 18.7 µM (active).

As for `CN(CC(=O)N(Cc1ccc(C2CCCCC2)cc1)c1ccc(C(=O)O)c(O)c1)S(=O)(=O)c1c(F)c(F)c(F)c(F)c1F`, the Potency is 26.4 µM (active).

Turning to `O=C1CSC(=O)N1C(CCc1ccncc1)COc1ccc(-c2cccc([N+](=O)[O-])c2)cc1` (stereo not given), the Potency is 18.7 µM (active).

On to `C=CC(=O)N1CCc2ccc(-n3c(=O)ccc4cnc5ccc(-c6cnn(C)c6)cc5c43)cc21`, for which the Potency was 3.72 µM (active).

On to `CC(C)c1cnn2c(NCc3ccccc3)cc(NCCCCCCN)nc12`, for which the Potency is 20.9 µM (active).

Consider `O=C(O)CCCCCC(=O)NN=C1CCCC1`, for which the Potency entry is “inactive”.

Consider `C#C[C@]1(O)CC[C@@H]2[C@@H]3CCc4cc(O)ccc4[C@H]3CC[C@@]21C`, for which the Potency was 13.2 µM (active).

Consider `CCOC(=O)N1CCN([N+]([O-])=NOc2ccc([N+](=O)[O-])cc2[N+](=O)[O-])CC1`, for which the Potency is 5.26 µM (active).

Take `CCc1cc(C(C)=NOCc2ccc(C3CCCCC3)c(C(F)(F)F)c2)ccc1CN1CC(C(=O)O)C1`: the Potency is 20.9 µM (active).

Consider `Cc1cn([C@@H]2O[C@H](CO)[C@@H](O)[C@H]2F)c(=O)[nH]c1=O`, for which the Potency result was “inactive”.

For `C=C[C@@H]1CN2CCC1C[C@H]2[C@H](O)c1ccnc2ccc(OC)cc12` (stereo not given in full), the Potency result was “inactive”.

On to `C[C@]12CCC(=O)C=C1[C@@H]1CC1[C@H]1[C@H]3[C@@H]4C[C@H]4[C@@]4(CCC(=O)O4)[C@@]3(C)CC[C@H]12` (stereo not given in full), for which the Potency entry was “inactive”.

In the case of `CCCNC(=O)[C@H]1O[C@H]1C(=O)N[C@H](C(=O)N1CCC[C@@H]1C(=O)OC)C(C)CC` (stereo not given in full), the Potency was 16.6 µM (active).

In the case of `CCN(CC)Cc1ccc2cc(COC(=O)Nc3ccc(C(=O)NO)cc3)ccc2c1`, the Potency was 0.833 µM (active).

Take `COc1cc(OC)c(NC(=O)Nc2cc(C)on2)cc1Cl`: the Potency entry is “inactive”.

Regarding `O=C(O)c1ccc(Nc2ncc3c(n2)-c2ccc(Cl)cc2C(c2c(F)cccc2F)=NC3)cc1`, the Potency was 0.0662 µM (active).

Regarding `Cn1cc(C2=C(c3c4n(c5ccccc35)CCC(CN)C4)C(=O)NC2=O)c2ccccc21` (stereo not given), the Potency was 18.7 µM (active).

Turning to `C#Cc1cccc(Nc2ncnc3cc(OCCOC)c(OCCO)cc23)c1`, the Potency was 5.26 µM (active).

Consider `N=c1ccn2c(n1)O[C@H]1[C@@H](O)[C@@H](CO)O[C@H]12`, for which the Potency was 11.8 µM (active).

For `CCOC(=O)C=C[C@H](C[C@@H]1CCNC1=O)NC(=O)[C@@H](CC(=O)[C@@H](NC(=O)c1cc(C)on1)C(C)C)Cc1ccc(F)cc1`, the Potency entry was “inactive”.

For `CN(C)CCN1C(=O)c2cccc3cc(N)cc(c23)C1=O`, the Potency is 1.87 µM (active).

In the case of `NC(=O)c1ncn([C@@H]2O[C@H](CO)[C@@H](O)[C@@H]2O)c1N`, the Potency entry is “inactive”.

On to `Nc1ncn([C@@H]2O[C@H](CO)[C@@H](O)[C@@H]2O)c(=O)n1`, for which the Potency is 16.6 µM (active).

`COc1cc(C(C)C)c(Oc2cnc(NC(CO)CO)nc2N)cc1I`: the Potency is 26.4 µM (active).

Regarding `CN(C)c1ccc2cc(C(=O)N[C@@H](CCCN=C(N)CCl)C(=O)NCc3ccccc3)ccc2c1`, the Potency is 23.5 µM (active).

Take `CCCc1nc(C(C)(C)O)c(C(=O)O)n1Cc1ccc(-c2ccccc2-c2nn[nH]n2)cc1`: the Potency entry is “inactive”.

As for `C[C@H](O)[C@@H]1C(=O)N2C(C(=O)O)=C(S[C@@H]3CN[C@H](CNS(N)(=O)=O)C3)[C@@H](C)[C@@H]12`, the Potency result was “inactive”.

Consider `Cc1ccccc1C(=O)Nc1ccc(C(=O)N2CCCC(O)c3cc(Cl)ccc32)c(C)c1` (stereo not given), for which the Potency entry was “inactive”.

A short description of a further test: qHTS of pediatric cancer cell lines to identify multiple opportunities for drug repurposing: Primary screen for U-2 OS cells (AID 1347096). Note: nearly all actives have a fitted effect of over 50% in size. Particulars: U-2 OS viability, CellTiter-Glo luminescence, 48 h; series mostly up to 46 µM. Put shortly:
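Viability after 48 h compound treatment at 37C, 500-1,000 cells/well, read as ATP luminescence with CellTiter-Glo. Primary screens used 11-point (MIPE, 0.78 nM-46 µM) or 8-point (NPC, 0.59 nM-46 µM) final concentrations; follow-up screens used 11-point dilutions.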
In general terms: Quantitative high-throughput screening tests each substance at several concentrations.
As to `N#Cc1c(C2CCNCC2)cc(-c2c(O)cccc2OCC2CC2)nc1N`, the Potency entry was “inactive”.

In the case of `N#CC(=C(O)c1ccc(Cl)cc1Cl)c1nc2cc(Cl)ccc2c(=O)[nH]1`, the Potency entry was “inactive”.

`CCc1cc(C(C)=NOCc2ccc(C3CCCCC3)c(C(F)(F)F)c2)ccc1CN1CC(C(=O)O)C1`: the Potency result was “inactive”.

As for `C[C@@H](NCc1cc2ccccc2[nH]1)c1cccc2ccccc12`, the Potency result is “inactive”.

For the compound `Cc1cn([C@@H]2O[C@H](CO)[C@@H](O)[C@H]2F)c(=O)[nH]c1=O`, the Potency result is “inactive”.

With `C[C@]12CCC(=O)C=C1[C@@H]1CC1[C@H]1[C@H]3[C@@H]4C[C@H]4[C@@]4(CCC(=O)O4)[C@@]3(C)CC[C@H]12` (stereo not given in full), the Potency result is “inactive”.

Take `COc1cc(OC)c(NC(=O)Nc2cc(C)on2)cc1Cl`: the Potency entry was “inactive”.

For the compound `O=C(O)c1ccc(Nc2ncc3c(n2)-c2ccc(Cl)cc2C(c2c(F)cccc2F)=NC3)cc1`, the Potency result is “inactive”.

`N#CC(=C(N)Sc1ccc(N)cc1)c1ccccc1C(F)(F)F`: the Potency result was “inactive”.

Regarding `CCCCCCCCCCCCc1ccc(S(=O)(=O)Nc2nncs2)cc1`, the Potency entry is “inactive”.

In the case of `CCOC(=O)C=C[C@H](C[C@@H]1CCNC1=O)NC(=O)[C@@H](CC(=O)[C@@H](NC(=O)c1cc(C)on1)C(C)C)Cc1ccc(F)cc1`, the Potency result was “inactive”.

For the compound `NC(=O)c1ncn([C@@H]2O[C@H](CO)[C@@H](O)[C@@H]2O)c1N`, the Potency entry is “inactive”.

For `Oc1cc2c(cc1O)C1c3ccc(O)c(O)c3OCC1(O)C2` (stereo not given), the Potency result is “inactive”.

Take `CCCc1nc(C(C)(C)O)c(C(=O)O)n1Cc1ccc(-c2ccccc2-c2nn[nH]n2)cc1`: the Potency result was “inactive”.

Turning to `C[C@H](O)[C@@H]1C(=O)N2C(C(=O)O)=C(S[C@@H]3CN[C@H](CNS(N)(=O)=O)C3)[C@@H](C)[C@@H]12`, the Potency result is “inactive”.
